Experimental data from the OligoGym collection.
Note: reference of the scale not given here.

Each sequence was assayed against C19orf48 (assay: pooled miR-30 sensor sort-seq; sequence = guide strand). Settings: shRNA.
Sequence ATAGGCCTGGTCACAATAGGGA has a sensor-assay potency score (higher = more potent) of -0.793.
For TGGAGCACCAGGCCAGGCGGTG, the sensor-assay potency score (higher = more potent) was -1.89.
In the case of TTATCCACCTTCTCCTGGGTGT, the sensor-assay potency score (higher = more potent) is reported as -0.455.
CCACTTATCCACCTTCTCCTGG gave a sensor-assay potency score (higher = more potent) of -1.46.
In the case of TGTCCTTGAGAGCCAGGCCCAG, the sensor-assay potency score (higher = more potent) is reported as -1.6.

What follows are sequences tested against C19orf61 in the same assay as above. Settings: shRNA.
In the case of TTCTTCTCGGTGAGGATCGTGT, the sensor-assay potency score (higher = more potent) is reported as -0.682.
Sequence TAAAGAGCTCTCCAGACCCTGC has a sensor-assay potency score (higher = more potent) of -0.972.
Work on TCATCCACCAACTTGATGCTGT yielded a sensor-assay potency score (higher = more potent) of 0.069.
TTGGCTGACAACAATGACATGA showed a sensor-assay potency score (higher = more potent) of 0.194.
Work on TTCTGCATGACGGAAGTGCTTG yielded a sensor-assay potency score (higher = more potent) of -0.495.
TTGCATTGTAACATGGACAGAG gave a sensor-assay potency score (higher = more potent) of 0.588.
For TAAGTTGACCTCAGAGTCCAGG, the sensor-assay potency score (higher = more potent) was -0.418.
TTGGGTAATAAAGAAGTCGATG showed a sensor-assay potency score (higher = more potent) of -0.372.
For TCTGCTGTCTGCAGGAACCTGT, the sensor-assay potency score (higher = more potent) was -0.731.
For TTCTCGGTGAGGATCGTGTGTG, the sensor-assay potency score (higher = more potent) was -0.797.
Work on TTTGCGGTCATTATTGATGAGA yielded a sensor-assay potency score (higher = more potent) of -1.14.
For TTGACCGCTCTGCTGGAGGTTT, the sensor-assay potency score (higher = more potent) was -0.879.
